HCMV antiviral: blocks human cytomegalovirus replication | HFF cells, HCMV-luciferase reporter, 72 h; active compounds read low | activity change, negative = inhibition, % at 57.5 µM | 4.5% of 410,000 active; in the data active = activity change below about -60%; inconclusive = no clear call, values can overlap the other calls; inactive = above about -39%
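Steps: HFFs plated, 16 h 37C; compounds added; HCMV-luciferase added to MOI 1 PFU/cell; 72 h 37C; OneGlo reagent, 5 min room temperature; luminescence read, normalized to controls.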
Vaccinia mCherry: vaccinia inhibition (mCherry reporter); AID 720579; Vaccinia virus mCherry reporter infection, fluorescence; Potency, µM (doses to about 36.5 µM), inactives show top-dose activity change, negative = inhibition, hits mostly inhibitors; 0.63% of 310,000 active; calls by dose curve; tested in A549 cells; also: potency is read from the fitted curve at half-maximal effect; nearly all actives have a fitted effect of over 35% in size
Lassa entry inh: blocks Lassa virus binding to or entry into cells | Lassa virus pseudotype entry inhibition, cell reporter | Potency, µM (doses to about 37.9 µM), for the others: at the top dose activity change, negative = inhibition, most hits filed as inhibitors | 1.2% of 300,000 active | AID 540256; calls by dose curve; tested in HEK293 cells; also: potency is read from the fitted curve at half-maximal effect; nearly all actives have a fitted effect of over 50% in size
HCV inh: blocks hepatitis C virus | Huh7.5.1 HCVcc-Cre infection, luciferase reporter, 44 h | Potency, µM (top dose mostly 41.8 µM), for inactives: top-dose activity change, negative = inhibition, usual class: inhibitors | 3.4% of 340,000 active | AID 651820; active = well fitted inhibition curve with a large enough effect; inconclusive = small, poorly fitted or top-dose-only effect, or another doubt; inactive = no such curve, though single readings can be large or run the other way; also: potency is read from the fitted curve at half-maximal effect
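After 44 h co-culture of compound, cells and HCVcc-Cre (~0.5 moi), substrate is added for 15 min at room temperature and luciferase measured over 15 sec. Cells were seeded at 1,000/well and pre-cultured 4 h.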
MARV entry inh: inhibitors of Marburg virus binding or cell entry. Marburg virus pseudotyped entry inhibition, cell reporter. Potency, µM (titrated, usually from 37.8 µM), for the others: at the top dose activity change, negative = inhibition, usual class: inhibitors. 1.8% of 300,000 active; calls by dose curve; tested in HEK293 cells; also: potency is read from the fitted curve at half-maximal effect
Vaccinia Venus: vaccinia inhibition (Venus reporter); Potency, µM (series often up to 36.5 µM), for the others: at the highest dose activity change, negative = inhibition, actives largely listed as inhibitors; 0.46% of 330,000 active; Vaccinia virus Venus reporter expression, fluorescence; calls by dose curve; tested in A549 cells; also: potency is read from the fitted curve at half-maximal effect; nearly all actives have a fitted effect of over 30% in size
* marks the source's active call; other numbers are inactive results; i = inactive; ? = inconclusive; nt = no result shown; [ ] = remark or other dose. Hits are enriched below; roughly 7.8% of the tested compounds scored in any of these assays. % is scaled to controls: 0 for no effect and ±100 for the full control effect.

SMILES	HCMV antiviral	Vaccinia mCherry	Lassa entry inh	HCV inh	MARV entry inh	Vaccinia Venus
CC(C)C(=O)NCCc1nc(-c2ccccc2Cl)no1	-60*	-13%	nt	3%	nt	-11%
CC(C)c1ccc(S(=O)(=O)c2nnn3c2nc(N2CCCCC2)c2sccc23)cc1	29	-17%	-1%[46.1 µM]	nt	nt	-26%
O=C(CN1C(=O)C2(SCC(=O)N2c2ccc(F)c(F)c2)c2ccccc21)Nc1cccc(Cl)c1 (stereo not given)	-93*	-26%	-27%[46.1 µM]	nt	nt	-29%
CCOc1cc(/C=N/NC(=O)N/N=C/c2ccc(O)c(OCC)c2)ccc1O	25	?	?	?	7.1µM*	?
COc1cccc(/C=C2/Sc3ccc(C(=O)NCCN4CCCCCC4)cc3NC2=O)c1	-70*	nt	nt	5.6µM*	nt	nt
CCCCn1c(SCC(N)=O)nc2ccc(N3CCOCC3)cc2c1=O	?	nt	-5%	-9%	5%	nt
COc1cc2cc(CNc3ccc(C)cc3)c(=O)n(CC(=O)Nc3ccc(C(C)C)cc3)c2cc1OC	-105*	-21%	1%[46.1 µM]	nt	nt	-7%
CC(Sc1ncnc2sccc12)C(=O)Nc1ccc(C(N)=O)cc1 (stereo not given)	16	nt	nt	0%	nt	nt
O=S(=O)(Nc1ccc2c(c1)nc1n2CCN(Cc2ccccc2)C1)c1ccc(F)cc1	-21	nt	-1%	?	1%	nt
COC(=O)c1ccc(NCc2c(O)ccc(O)c2Br)cc1Cl	-28	-18%	-17%	11µM*	?	3%
O=C(OCc1ccccc1)c1cccc(-c2nnc(-c3ccccc3)o2)c1	20	nt	-1%	-1%	28%	nt
CN(C)c1ccc(C(=S)Nc2ccccc2)cc1	-65*	?	?	5%	14µM*	-28%
Cc1ccc(N(CC(=O)Nc2cc(Cl)ccc2Oc2ccccc2)S(C)(=O)=O)cc1C	-9	nt	?	?	?	?
CCC(=O)N1CCCc2cc(S(=O)(=O)N3CCC(C(=O)Nc4ccc(C#N)cc4)CC3)ccc21	0	-19%	-4%[46.1 µM]	nt	nt	-20%
Cc1cc(C(=O)CSc2nnc(-c3cccs3)o2)c(C)n1-c1ccccc1	-23	nt	-18%	8.9µM*	?	nt
CCOc1cccc2sc(Nc3nc4ccc(NC(C)=O)cc4s3)nc12	-90*	-26%	?	4.5µM*	10µM*	?
Cc1nn(-c2ccccc2)c2sc(C(=O)O)cc12	28	i	-4%	12%	18%[46.1 µM]	-10%
Cc1c(NC(=O)C(C)Sc2nc(N)cc(=O)[nH]2)c(=O)n(-c2ccccc2)n1C (stereo not given)	-63*	nt	nt	8%	nt	nt
Cc1ccc(-c2noc(CCCC(=O)NC3CCCC3)n2)cc1	-80*	-16%	-26%[46.1 µM]	?	?	-6%
COC(=O)c1c(NC(=O)COc2ncnc3ccccc23)sc(C)c1C	9	4%	-5%	?	-4%	-8%
COC(=O)c1cc(CSc2nnc(-c3ccccc3)c(-c3ccccc3)n2)oc1C	-9	nt	?	25µM*	?	-6%
Nc1cc2c(cc1Cl)-c1ccc([N+](=O)[O-])cc1C2=NO	?	i	1%	5.6µM*	?	17%
Cc1cccc(N2CCN(C(=O)CCC(=O)N3Cc4ccccc4Oc4ncccc43)CC2)c1C	-94*	?	?	?	?	-22%
Cc1ccccc1NC(=O)Cc1nc(COC(=O)c2ccc(S(C)(=O)=O)c([N+](=O)[O-])c2)cs1	nt	nt	nt	10µM*	nt	nt
CCOC(=O)C1=C(C)N(CCCC(=O)O)C(=O)NC1c1ccccc1OS(=O)(=O)c1ccc([N+](=O)[O-])cc1 (stereo not given)	-100*	?	nt	16%	nt	?
SMILES	HCMV antiviral	Vaccinia mCherry	Lassa entry inh	HCV inh	MARV entry inh	Vaccinia Venus
Cc1ccc2nc(SCC(=O)NCC3Cc4cc(-c5ncccc5C)ccc4O3)[nH]c2c1 (stereo not given)	nt	-22%	nt	nt	nt	-17%
CC(C)c1nnc(NC(=O)CS(=O)(=O)Cc2ccccc2)s1	-9	0%	12%[46.1 µM]	2%	7%[46.1 µM]	-10%
Cc1ccc(NC(=O)Cn2c(=O)n(Cc3ccc(F)cc3)c(=O)c3cccnc32)cc1C	7	-19%	nt	nt	9%[46.1 µM]	-20%
COc1ccc(C(C#N)=Cc2ccccc2OC)cc1	-88*	-14%	nt	nt	nt	-28%
CC(C)c1ccc(/C=N/Nc2cc(N3CCOCC3)nc(N3CCOCC3)n2)cc1	-38	-17%	?	?	?	-12%
Cc1nc2ncnn2c(N2CCN(C(c3ccccc3)c3ccccc3)CC2)c1C	-69*	nt	?	?	-5%	nt
COc1ccc(NS(=O)(=O)c2cccc(C(=O)NNC(=O)COc3ccccc3)c2)cc1	8	i	-4%	2%	?	-17%
CCCNC(=O)CCn1nc(-c2ccc(Cl)cc2)c2ccccc2c1=O	-24	0%	4%	-12%	?	-7%
CCOc1ccc2nc(C)cc(Nc3ccccc3OCC)c2c1	?	-23%	?	nt	nt	-15%
O=C(Cn1ncn2c(cc3cc(F)ccc32)c1=O)NC1CCCCC1	-3	-4%	nt	nt	-15%[46.1 µM]	-6%
CN(C(=O)Nc1ccc(Cl)cc1Cl)[C@H]1c2cc(Br)ccc2OC[C@H]1CO	8	nt	-22%	13µM*	?	nt
O=c1[nH]c(=S)[nH]c(O)c1N=Nc1ccc2c(c1)OCO2	?	-17%	?	2%	?	1%
C=CCc1ccc(OCCOCCOc2ccc(C)cc2[N+](=O)[O-])c(OC)c1	11	nt	-3%	11µM*	?	-35%
CCNc1ccc(Br)cc(C(=O)/C=C/c2ccc(Cl)cc2Cl)c1=O	-103*	nt	?	8.9µM*	?	nt
COc1ccc(S(=O)(=O)N(C)C[C@H]2Oc3c(NC(=O)Nc4ccc(C(F)(F)F)cc4)cccc3C(=O)N([C@H](C)CO)C[C@@H]2C)cc1	nt	?	nt	?	nt	10µM*
CCC[C@H]1NC(=O)[C@H](C)N(C)C(=O)C(C)(C)C(=O)C(C)NC(=O)[C@H](Cc2ccc(OC)cc2)N(C)C(=O)[C@H](C(C)C)N(C)C(=O)CNC(=O)[C@H](CC(C)C)N(C)C(=O)CNC(=O)[C@H]([C@@H](C)CC)OC(=O)[C@H]1C (stereo not given in full)	nt	?	nt	0.56µM*	nt	0.32µM*
COC(=O)c1ccccc1NC(=O)[C@H]1COc2ccccc2O1	nt	nt	nt	nt	-32%	nt
O=C1CC(N2CCN(c3nc4ccccc4s3)CC2)C(=O)N1Cc1cccs1 (stereo not given)	-3	nt	?	14µM*	?	?
CC(=O)[C@H]1CCC2C3CC[C@H]4C[C@@H](O)CC[C@]4(C)C3CC[C@@]21C (stereo not given in full)	2	i	1%	-5%	-10%	-10%
CCOC(=O)c1ccc(NC(=O)CN(c2ccc(C)cc2)S(=O)(=O)c2c(C)noc2C)cc1	0	-25%	?	nt	11µM*	-12%
Cc1cc(=O)n2[nH]c(NC(=O)c3cccc(Cl)c3)nc2n1	-38	-13%	18%[46.1 µM]	nt	?	-21%
O=C(O)CCCCCN1C(=O)CSC1=S	-81*	nt	?	10%	?	-4%
Cc1ccc(CNc2nc(CN3CCSCC3)nc3ccccc23)o1	nt	-18%	nt	nt	nt	-8%
CN1CCN(CC(=O)Nc2sc3c(c2C(=O)Nc2ccccc2)CCCC3)CC1	19	nt	nt	?	nt	nt
